{"source": "PubChem BioAssay (NCATS)", "note": "Inconclusive results are not listed. A call without a number means that no potency is given here. The source made the active and inactive calls. The call rests on the fitted dose curve; in most records, active means well fitted inhibition curve with a large enough effect; inconclusive means small, poorly fitted or top-dose-only effect; inactive means flat fitted curve, though single readings scatter.", "data": [{"target": "Calcium and integrin-binding protein 1 (Homo sapiens) (UniProt Q99828)", "sequence (Q99828 whole entry, looked up)": "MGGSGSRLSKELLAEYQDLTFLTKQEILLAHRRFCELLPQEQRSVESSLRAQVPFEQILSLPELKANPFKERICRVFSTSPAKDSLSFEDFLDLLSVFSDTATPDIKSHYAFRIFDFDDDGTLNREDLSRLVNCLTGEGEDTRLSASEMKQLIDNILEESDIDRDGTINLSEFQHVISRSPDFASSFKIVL", "assay": "Primary qHTS for Identification of Calcium Integrin Binding Protein 1 (CIB1) Competitor (AID 1508620); further: top concentration of the series differs between compounds", "conditions": "CIB1-GST / FITC-alphaIIb peptide fluorescence polarization; series mostly up to 114 µM", "in_short": "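Fluorescence polarization competition: GST-tagged CIB1 (1 uM final) preincubated with compound 15 min at room temperature, then FITC-labelled alphaIIb peptide (100 nM final) added. After 15 min at room temperature, polarization read at Ex 480/Em 540.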", "values": [{"smiles": "Cc1cccc(-n2cnc3cc(C(=O)N4CCC(Br)CC4)ccc32)c1", "Potency": "inactive"}, {"smiles": "Cn1cc2ccc(-c3ccc4ncnc(NCc5cccs5)c4c3)cc2n1", "Potency": "inactive"}, {"smiles": "COc1cccc(C2=Nn3c(nnc3-c3ccccc3OC)SC2)c1", "Potency": "inactive"}, {"smiles": "Fc1cc(Nc2nc(-c3ccncc3)nc3ccccc23)ccc1-c1ccnc(C(F)(F)F)c1", "Potency": "inactive"}, {"smiles": "Cc1cc2c(s1)c1cnn(Cc3cccc(Cl)c3)c(=O)c1n2C", "Potency": "inactive"}, {"smiles": "CN1CCOc2cc(S(=O)(=O)N3CCN(S(=O)(=O)c4c(F)cccc4F)CC3)cnc21", "Potency": "inactive"}, {"smiles": "O=C(NCCc1nc2ccccc2n1CCOc1ccc(Cl)cc1)C1CCCCC1", "Potency": "inactive"}, {"smiles": "COc1ccc(C2Nc3ccccc3C(=O)N2CC(C)(C)C)cc1COc1ccc(NC(C)=O)cc1", "note": "(stereo not drawn)", "Potency": "inactive"}]}]}
